Values joined by “and” are separate entries in the source; they are usually repeats but may differ in a detail not shown here. Identical values can stand only once. Among all 16,000 compounds or so, about 5,700 (36%) were called active. Another 24% or so got no clear call; they are omitted. Some of the results follow. Values without a mark were called inactive. The call rests on the fitted dose curve; in most records, active means well fitted curve in the direction sought with a large enough effect; inconclusive means small, poorly fitted or top-dose-only effect, or effect the other way; inactive means no such curve, though single readings can be large or run the other way.
What follows are compounds tested against Cytochrome P450 1A2 (Homo sapiens) (UniProt P05177) (assay: Cytochrome panel assay with activity outcomes). Conditions: recombinant CYP, pro-luciferin dealkylation, luminescence, p450-cyp1a2; series mostly up to 57.1 µM; activity, negative = inhibition: at the top concentration.
Cytochrome P450 1A2 (Homo sapiens), sequence (P05177 whole entry, looked up): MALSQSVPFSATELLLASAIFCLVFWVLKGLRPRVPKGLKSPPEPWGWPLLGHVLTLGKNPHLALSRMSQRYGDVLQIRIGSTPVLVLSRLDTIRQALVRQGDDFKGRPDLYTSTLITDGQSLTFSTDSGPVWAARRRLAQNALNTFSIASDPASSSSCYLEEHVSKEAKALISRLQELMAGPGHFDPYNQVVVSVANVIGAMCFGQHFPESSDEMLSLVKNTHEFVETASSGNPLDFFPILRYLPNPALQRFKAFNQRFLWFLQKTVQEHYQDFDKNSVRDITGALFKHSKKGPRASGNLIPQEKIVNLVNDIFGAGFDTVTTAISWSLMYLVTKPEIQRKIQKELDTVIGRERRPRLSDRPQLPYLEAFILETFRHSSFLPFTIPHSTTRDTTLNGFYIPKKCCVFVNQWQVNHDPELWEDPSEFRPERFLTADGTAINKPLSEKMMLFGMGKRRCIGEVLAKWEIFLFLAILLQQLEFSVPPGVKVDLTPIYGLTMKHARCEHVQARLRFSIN
Method: The P450 gene superfamily is involved in the metabolism and clearance of xenobiotics. This assay used various human CYP P450 isozymes to measure the dealkylation of various pro-luciferin substrates to luciferin. The luciferin is then measured by luminescence after the addition of a luciferase detection reagent. Pro-luciferin substrate concentration in the assay was equal to its KM for its CYP P450 isozyme. Inhibitors and some substrates limit the production of luciferin, and decrease measured luminescence.
NCGC Assay Protocol Summary:
1, Reagent, 2 uL, Isozyme and Pro-Luciferin
2, Library compounds, 23 nl, 40 uM to 0.24 nM dilution series
3, Controls, 23 nl, Isozyme specific inhibitor
4, Reagent, 2 uL, NADPH regeneration solution
5, Incubation time, 60 min, Isozyme specific temperature
6, Reagent, 4ul, Detection reagent
7, Incubation time, 20 min, Isozyme specific temperature
8, Detection, 1 sec, ViewLux luminescent read
The luciferase-based P450-GloTM Screening Systems were obtained from Promega (Madison, WI) for CYP 1A2 (V9770), CYP 2C9 (V9790), CYP2 C19 (V9880), CYP 2D6 (V9890), and CYP 3A4 Luciferin-PPXE (V9910) and were adapted for 1,536-well microplates and an automated protocol. The control compounds furafylline for 1A2 (F124), sulfaphenazole for CYP 2C9 (S0758), ketoconazole for CYP 2C19 (K1003), quinidine for 2D6 (Q3625), and ketoconazole for 3A4 (K1003) were purchased from Sigma Aldrich (St. Louis, MO). Recombinant P450 enzymes were obtained from baculovirus constructs expressed in insect cells (BD/Gentest).
Medium-binding white solid Kalypsys plates used. Mixtures kept on ice. 1A2: 10 nM 1A2, 100 uM Luc-ME, 100 mM KPO4; 2C9: 10 nM 2C9, 100 uM Luc-H, 25 mM KPO4; 2C19: 5 nM 2C19, 10 uM Luc-H EGE, 50 mM KPO4; 2D6: 5 nM 2D6, 30 uM Luc-ME EGE, 100 mM KPO4; 3A4: 10 nM, 25 uM Luc-PPXE. All amounts are reflected in their final concentration, working concentration is 2x.
NADPH regeneration solution: 1.3 mM NADP+, 3.3 mM glucose-6-phosphate, 3.3 mM MgCl2, 0.4 U/mL glucose-6-phosphate dehydrogenase for all isozymes, 200 mM KPO4 for 3A4. Mixture prepared at RT but kept on ice during automated run.
RT incubation in auxilliary plate hotel for 1A2, 2D6, and 3A4; 37C for 2C9 and 2C19.
Keywords: P450, CYP1A2, CYP2C19, CYP2C9, CYP2D6, CYP3A4, Luciferase, MLSMR, MLSCN, NIH Roadmap, qHTS, NCGC
On the % scale 0 is the no-effect control and ±100 the full control effect.

SMILES | activity, negative = inhibition | AC50
NO | -18.7% | 
Cc1cc(OCC(=O)OC(C)C)c2c3c(c(=O)oc2c1)CCCC3 |  | 3.55 µM (active)
CCOC(=O)C1=C(C)OC(N)=C(C#N)C12C(=O)N(C)c1ccccc12 (centres undefined) | 10.1% | 
CC1=C(C)[N+](=O)C2(O)CCCCC2(C)N1[O-] (centres undefined) | 12.4% | 
N[C@H](CCCCCP(=O)(O)O)C(=O)O | -15.1% | 
N[C@@H](CSC1c2ccccc2-c2ccccc21)C(=O)O |  | 2.51 µM (active)
Nc1nc(OCc2ccccc2)c2[nH]cnc2n1 |  | 1 µM (active)
COc1ccc(NC(=O)NC2CC3CCCC(C2)N3Cc2ccccc2)cc1 (centres undefined) | 1.27% | 
NCCc1c[nH]c2ccc(OC(=O)C(=O)O)cc12 |  | 2.51 µM (active)
NC(=NCCc1ccc(I)cc1)SCCCc1cnc[nH]1 |  | 15.8 µM (active)
CN1C(=O)C(=Cc2ccc(N3CCCCC3)o2)C(=O)N(C)C1=S |  | 1.58 µM (active)
Nc1nc(N)c2nc(CNc3ccc(C(=O)N[C@H](CCC(=O)O)C(=O)O)cc3)cnc2n1 | -19.4% | 
NCC[Se][Se]CCN |  | 3.16 µM (active)
C[C@H](c1ccccc1)N1CCN([C@@H](C)c2ccccc2)CC1 | -16% [at 2.29 µM] | 
CNCCc1c[nH]c2ccc(O)cc12 | -22.8% | 
COc1cc2ccccc2c2cc([N+](=O)[O-])oc12 |  | 0.126 µM (active)
[N-]=[N+]=NCC(=O)c1c[nH]c(=O)[nH]c1=O | 0.0946% [at 2.29 µM] | 
C=C1CC[C@H](O)C/C1=C/C=C1\CCC[C@]2(C)[C@H]1CC[C@H]2[C@@H](C)CCCC(C)C | -3.1% [at 25.6 µM] | 
Cc1nccc2c1[nH]c1ccccc12 |  | 1.26 µM (active) and 631 nM (active)
CCSc1nnc(C(N)Cc2ccccc2)o1 (centres undefined) | -7.56% | 

SMILES | activity, negative = inhibition | AC50
CNC(C)(C)Cc1ccccc1 | -1.89% [at 25.6 µM] | 
CNC(=O)OCC[N+](C)(C)C |  | inactive
CO[C@@H](C)[C@](O)(C(=O)OCC1=CCN2CC[C@@H](O)[C@H]12)C(C)C | -7.03% [at 25.6 µM] | 
O=c1[nH]cnc2[nH]cc(CN3CCCCC3)c12 | -11.6% [at 11.4 µM] | 
CC(C)CCC[C@@H](C)[C@@H]1CC[C@@H]2[C@H]3CC[C@H]4C[C@@H](N)CC[C@@]4(C)[C@@H]3CC[C@]21C | 3.33% [at 11.4 µM] | 
COc1ccc2cc1Oc1ccc(cc1)C[C@H]1c3cc(c(OC)cc3CCN1C)Oc1c(OC)c(OC)cc3c1[C@@H](C2)N(C)CC3 | 2.06% [at 2.29 µM] | 
CN1C(=O)C(=Cc2ccccc2Oc2ccc(Cl)c(F)c2)C(=O)N(C)C1=O |  | 22.4 µM (active)
CCCCN1C(=O)/C(=C/c2ccc(N(C)C)cc2)C(=O)N(Cc2ccco2)C1=O |  | 15.8 µM (active)
Clc1cccc(N2CCNCC2)c1 |  | 15.8 µM (active)
c1cc(CN2CCC3(CCNCC3)CC2)ccn1 | -15.3% | 
CCC(=Nc1cc(OC)ccc1OC)c1c(O)[nH]c(=O)[nH]c1=O |  | 14.1 µM (active)
Cc1cc(NC(=O)CCC(=O)N2CCC3(CC2)OCCO3)no1 | -14.7% | 
c1ccc2nc(N3CCNCC3)ccc2c1 |  | 1.58 µM (active) and 1.26 µM (active) and 251 nM (active)
NS(=O)(=O)C[C-]1C=C[CH]([Sb-]([Cl])([Cl])([Cl])([Cl])[Cl])C=C1.c1ccncc1 (centres undefined) | -15.1% [at 11.4 µM] | 
CC1(C)[C@@H]2CC[C@]1(C)CN(CCC[N+](C)(C)C)C2 | -6.81% [at 2.29 µM] | 
CCC(=O)O[C@H]1CC[C@H]2[C@@H]3CCC4=CC(=O)CC[C@]4(C)[C@H]3CC[C@]12C | -18% [at 25.6 µM] | 
COc1ccccc1N1CCNCC1 | -0.244% | 
NCCP(=O)(O)O | -12.9% [at 11.4 µM] | 
CN1[C@@H]2CC[C@H]1CC(O[C@@H](c1ccccc1)c1ccc(Cl)cc1)C2 (some centres undefined) | -6.52% | 
O=P(c1ccccc1)(c1ccccc1)N1CC2(CC2)CC(O)(c2ccccc2)C1 (centres undefined) | -19.7% | 

SMILES | activity, negative = inhibition | AC50
C[C@@H]1OC=C2[C@@H](O)[C@H]3O[C@H]3C(=O)[C@@]23[C@H]1[C@H]1C2=C([C@@H](O)[C@H]4O[C@@H]4C2=O)[C@@H]3O[C@@H]1C | 2.27% [at 11.4 µM] | 
Clc1ccc([C@@H]2C[C@H]3CC[C@@H]2N3)cn1 | -20.5% | 
CC(C)[C@@]1(NC(=O)[C@@H]2C[C@H]3c4cccc5[nH]cc(c45)C[C@@H]3N(C)C2)O[C@@]2(O)[C@H]3CCCN3C(=O)[C@H](Cc3ccccc3)N2C1=O | -4.49% | 
C=Cn1ccnc1P(=S)(c1nccn1C=C)C1CCCCC1 | -21.2% | 
CN(C)CCCc1c[nH]c2ccccc12 | -12.5% [at 11.4 µM] | 
N#C/C(=C\c1ccc(O)c(O)c1)C(N)=S |  | 12.6 µM (active) and 6.31 µM (active)
C=C(C)[C@H]1CC[C@]2(CO)CC[C@]3(C)[C@@H](CC[C@H]4[C@@]5(C)CC[C@@H](O)C(C)(C)[C@@H]5CC[C@@]43C)[C@H]12 | -6.53% [at 25.6 µM] | 
C[N+]1(C)[C@@H]2CC[C@H]1CC(OC(=O)c1c[nH]c3ccccc13)C2 (some centres undefined) | -2.58% | 
C=C[C@@H]1CN2CC[C@H]1C[C@H]2[C@H](O)c1ccnc2ccccc12 | -18.2% [at 11.4 µM] | 
C[C@@]12CC[C@H]3[C@@H](CCC4=C(O)C(=O)CC[C@]43C)[C@H]1CCC2=O | -8.41% | 
CC(C)CCn1c(N)c(C(=O)NCc2cccs2)c2nc3ccccc3nc21 |  | 2.24 µM (active)
c1csc(CN2CCCC3(CCNCC3)C2)n1 | -13% | 
CCOC(=O)c1c(NC(=O)C(c2ccccc2)c2ccccc2)sc2c1C1CCN2CC1 | -3.75% | 
CCCCn1c(O)c(C=NCCN2CCCCC2)c(=O)[nH]c1=O | -2.11% | 
C[C@H]1CN(C2CCC(C#N)(c3ccc(F)cc3)CC2)CC[C@@]1(C(=O)O)c1ccccc1 (some centres undefined) | -0.959% [at 25.6 µM] | 
O=C(Oc1ccccc1)N1CCC2(CCCN(C(c3ccccc3)c3ccccc3)C2)CC1 | 6.99% | 
Cn1c(O)c(C(=N)COc2ccccc2)c(=O)n(C)c1=O |  | 6.31 µM (active)
CC[C@@H](CO)Nc1nc(NCc2ccccc2)c2ncn(C(C)C)c2n1 |  | 12.6 µM (active)
Cc1c([C@@H](C)[C@H]2NC[C@H](C)C[C@@H]2O)ccc2c1C[C@@H]1[C@H]2CC=C2C[C@@H](O)CC[C@@]21C | 1.34% [at 2.29 µM] | 
